In PubChem BioAssay AID1159580 (chemical genetic matrix, 2015):
Where “and” joins values, the source holds several entries; their conditions need not be identical. Equal entries are not always repeated. The campaign covered roughly 5,500 compounds. About 2,000 (36%) were called active. About 18% were inconclusive and are not listed. Cut-off read from the data, not from the text of the source: active = normalized growth mostly below about 0.91 (no sharp cut-off); inconclusive = no clear call, values can overlap the other calls; inactive = mostly above about 0.92. The list shows a part of the results.

Experiment: chemical genetic growth profiling, strain panel (AID 1159580);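 note: tested at 20 µM; growth read once vehicle control cultures reached saturation at 30 °C; 1 = growth at the plate median or of vehicle wells; lower values mean less growth of the strain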
Details: S. cerevisiae deletion strains, growth OD

Measured: normalized growth

C[C@H]1c2cccc(O)c2C(O)=C2C(=O)[C@]3(O)C(O)=C(C(N)=O)C(=O)[C@@H](N(C)C)[C@@H]3[C@@H](O)[C@@H]21
active: locus YGL248W, strain PDE1, hits give low values 0.854 | strain wtn01, hits give low values 0.891
inactive: locus YAL021C, strain ccr4, hits give low values 0.991 | locus YAL026C, strain drs2, hits give low values 0.978 | locus YAL030W, strain snc1, hits give low values 0.976 | locus YBL061C, strain skt5, hits give low values 0.995 | locus YBR009C, strain hhf1, hits give low values 0.958 | locus YBR021W, strain FUR4, hits give low values 0.884 | locus YBR023C, strain chs3, hits give low values 0.987 | locus YBR171W, strain sec66, hits give low values 0.956 | locus YBR229C, strain ROT2, hits give low values 1 | locus YBR231C, strain swc5, hits give low values 0.979 | locus YBR279W, strain paf1, hits give low values 0.988 | locus YCL011C, strain gbp2, hits give low values 0.971 | locus YCL016C, strain dcc1, hits give low values 1.02 | locus YCL029C, strain bik1, hits give low values 0.953 | locus YCL069W, strain vba3, hits give low values 0.956 | locus YCR088W, strain abp1, hits give low values 0.985 | locus YDL005C, strain med2, hits give low values 0.998 | locus YDL035C, strain GPR1, hits give low values 0.963 | locus YDL040C, strain nat1, hits give low values 0.975 | locus YDL074C, strain BRE1, hits give low values 0.963 | locus YDL101C, strain DUN1, hits give low values 0.984 | locus YDL185W, strain tfp1, hits give low values 0.954 | locus YDL192W, strain arf1, hits give low values 0.966 | locus YDR001C, strain nth1, hits give low values 0.984 | locus YDR069C, strain doa4, hits give low values 0.973 | locus YDR101C, strain arx1, hits give low values 1.01 | locus YDR137W, strain rgp1, hits give low values 0.962 | locus YDR159W, strain sac3, hits give low values 0.951 | locus YDR162C, strain NBP2, hits give low values 0.978 | locus YDR195W, strain ref2 0.979 | locus YDR297W, strain sur2, hits give low values 0.991 | locus YDR318W, strain mcm21, hits give low values 0.961 | locus YDR334W, strain swr1, hits give low values 0.944 | locus YDR335W, strain msn5, hits give low values 0.988 | locus YDR388W, hits give low values 0.98 | locus YDR392W, strain spt3, hits give low values 0.911 | locus YDR502C, strain sam2, hits give low values 0.979 | locus YEL003W, strain gim4, hits give low values 0.978 | locus YEL037C, strain rad23, hits give low values 0.975 | locus YEL061C, strain CIN8 (second series), hits give low values 0.971 | locus YEL061C, strain CIN8, hits give low values 0.984 | locus YER015W, strain faa2, hits give low values 0.977 | locus YER016W, strain bim1, hits give low values 1.01 | locus YER110C, hits give low values 0.965 | locus YER111C, strain swi4, hits give low values 0.995 | locus YER155C, strain BEM2 (second series), hits give low values 0.886 | locus YER155C, strain BEM2, hits give low values 1.01 | locus YER167W, strain BCK2, hits give low values 0.994 | locus YFR010W, strain ubp6, hits give low values 0.955 | locus YGL078C, strain dbp3, hits give low values 0.968 | locus YGL086W, strain mad1, hits give low values 0.992 | locus YGL167C, strain pmr1, hits give low values 0.965 | locus YGL173C, strain kem1, hits give low values 0.975 | locus YGL227W, strain vid30, hits give low values 0.987 | locus YGL240W, strain doc1, hits give low values 0.96 | locus YGL253W, strain hxk2, hits give low values 0.988 | locus YGR135W, strain pre9, hits give low values 0.923 | locus YGR229C, strain SMI1, hits give low values 0.983 | locus YGR252W, strain gcn5, hits give low values 0.93 | locus YHR013C, strain ard1, hits give low values 1.05 | locus YHR027C, strain rpn1, hits give low values 0.98 | locus YHR030C, strain SLT2, hits give low values 0.996 and 1.03 | locus YHR079C, strain IRE1 (second series), hits give low values 0.978 | locus YHR079C, strain IRE1, hits give low values 1.03 | locus YHR094C, strain hxt1, hits give low values 0.987 | locus YHR129C, strain ARP1, hits give low values 0.994 | locus YHR142W, strain chs7, hits give low values 0.998 | locus YHR200W, strain rpn10, hits give low values 0.97 | locus YIL066C, strain RNR3, hits give low values 0.974 | locus YIL073C, strain SPO22, hits give low values 0.751 | locus YIL125W, strain kgd1, hits give low values 0.983 | locus YIR030C, strain dcg1, hits give low values 0.961 | locus YJL092W, strain hpr5, hits give low values 0.991 | locus YJL095W, strain BCK1 (second series), hits give low values 0.979 | locus YJL095W, strain BCK1, hits give low values 0.929 and 1.03 | locus YJL115W, strain asf1, hits give low values 0.963 | locus YJL129C, strain trk1, hits give low values 0.991 | locus YJL134W, strain LCB3, hits give low values 1 | locus YJL154C, strain vps35, hits give low values 0.983 | locus YJL164C, strain tpk1, hits give low values 0.976 | locus YJL166W, strain qcr8, hits give low values 0.944 | locus YJL168C, strain set2, hits give low values 0.985 | locus YJL187C, strain SWE1 (second series), hits give low values 0.97 | locus YJR043C, strain POL32, hits give low values 0.958 | locus YJR066W, strain TOR1, hits give low values 0.928 | locus YKL009W, strain mrt4, hits give low values 0.967 | locus YKL068W, hits give low values 0.986 | locus YKL085W, strain MDH1 (second series), hits give low values 0.972 | locus YKL085W, strain MDH1, hits give low values 0.972 | locus YKL160W, strain elf1, hits give low values 0.992 | locus YKL190W, strain CNB1, hits give low values 0.988 | locus YKR001C, strain vps1, hits give low values 0.942 | locus YKR026C, strain gcn3, hits give low values 0.972 | locus YKR091W, strain srl3, hits give low values 0.985 | locus YLL001W, strain dnm1, hits give low values 0.974 | locus YLL026W, hits give low values 0.991 | locus YLL041C, strain sdh2, hits give low values 0.973 | locus YLR027C, strain aat2, hits give low values 0.998 | locus YLR039C, strain RIC1, hits give low values 0.971 | locus YLR058C, strain SHM2, hits give low values 0.976 | locus YLR102C, strain apc9, hits give low values 0.968 | locus YLR113W, strain HOG1, hits give low values 1.08 | locus YLR221C, strain rsa3, hits give low values 0.962 | locus YLR258W, strain gsy2, hits give low values 0.978 | locus YLR262C, strain YPT6 (second series), hits give low values 0.936 | locus YLR262C, strain YPT6, hits give low values 0.967 | locus YLR268W, strain sec22, hits give low values 0.955 | locus YLR320W, strain mms22, hits give low values 0.944 | locus YLR330W, strain CHS5, hits give low values 0.979 | locus YLR342W, strain FKS1 (second series), hits give low values 0.859 | locus YLR342W, strain FKS1, hits give low values 0.977 | locus YLR357W, strain rsc2, hits give low values 0.911 | locus YLR370C, strain arc18, hits give low values 0.982 | locus YLR371W, strain rom2, hits give low values 0.963 | locus YLR384C, strain iki3, hits give low values 1 | locus YLR418C, strain cdc73, hits give low values 0.91 | locus YML016C, strain PPZ1, hits give low values 0.979 | locus YML032C, strain rad52, hits give low values 0.984 | locus YML120C, strain ndi1, hits give low values 0.97 | locus YML124C, strain tub3, hits give low values 0.993 | locus YMR058W, strain fet3, hits give low values 0.947 | locus YMR078C, strain ctf18, hits give low values 0.963 | locus YMR125W, strain sto1, hits give low values 0.958 | locus YMR129W, hits give low values 0.989 | locus YMR205C, strain PFK2, hits give low values 0.992 | locus YMR223W, strain ubp8, hits give low values 0.922 | locus YMR231W, strain pep5, hits give low values 0.989 | locus YMR307W, strain GAS1, hits give low values 1.08 | locus YNL067W, strain RPL9B, hits give low values 0.939 | locus YNL071W, strain lat1, hits give low values 0.975 | locus YNL183C, strain NPR1, hits give low values 0.987 | locus YNL209W, strain ssb2, hits give low values 0.985 | locus YNL233W, strain BNI4, hits give low values 0.939 | locus YNL248C, strain rpa49, hits give low values 0.95 | locus YNL250W, strain rad50, hits give low values 0.966 | locus YNL271C, strain bni1, hits give low values 0.981 | locus YNL298W, strain CLA4, hits give low values 0.969 | locus YNL307C, strain MCK1, hits give low values 0.973 | locus YNL322C, strain KRE1 (second series), hits give low values 0.969 | locus YNL322C, strain KRE1, hits give low values 0.991 | locus YNR049C, strain mso1, hits give low values 0.984 | locus YNR052C, strain pop2, hits give low values 0.979 | locus YOL012C, strain htz1 1.14 | locus YOL147C, strain pex11, hits give low values 0.988 | locus YOR001W, strain rrp6, hits give low values 0.923 | locus YOR061W, strain CKA2, hits give low values 0.993 | locus YOR069W, strain VPS5, hits give low values 0.998 | locus YOR070C, strain gyp1, hits give low values 0.99 | locus YOR080W, strain dia2, hits give low values 0.982 | locus YOR083W, strain WHI5, hits give low values 1 | locus YOR106W, strain vam3, hits give low values 0.965 | locus YOR136W, strain idh2, hits give low values 0.98 | locus YOR144C, strain elg1, hits give low values 0.995 | locus YOR184W, strain ser1, hits give low values 0.939 | locus YOR231W, strain MKK1, hits give low values 1.06 | locus YOR265W, strain rbl2, hits give low values 0.992 | locus YOR270C, strain vph1, hits give low values 0.943 | locus YOR290C, strain snf2, hits give low values 1 | locus YOR316C, strain cot1, hits give low values 0.973 | locus YPL051W, strain arl3, hits give low values 0.993 | locus YPL055C, strain LGE1, hits give low values 0.866 | locus YPL078C, strain atp4, hits give low values 0.999 | locus YPL106C, strain sse1, hits give low values 0.912 | locus YPL240C, strain hsp82, hits give low values 0.984 | locus YPL241C, strain CIN2, hits give low values 0.998 | locus YPL256C, strain CLN2, hits give low values 1.05 | locus YPR119W, strain clb2, hits give low values 0.98 | locus YPR141C, strain kar3, hits give low values 0.965 | locus YPR163C, strain tif3, hits give low values 0.985 | locus YPR167C, strain met16, hits give low values 0.982
